Measurements reported in the supplement of paper PMC10849652.
The full data set covers some 7,900 targets. This sample favours those with a hit. About 0.6% of all pairs of compound and target were hits. Values without a mark were called inactive.

Key:
Assay in all cases: log2 fold change, soluble protein after heating vs DMSO (PISA); higher = thermal stabilisation; K562 cells, 10 uM, 30 min; active = over 0.2 and 3.5 SD of the protein, either way, in both replicates (recomputed)
erlotinib = compound: C#Cc1cccc(Nc2ncnc3cc(OCCOC)c(OCCOC)cc23)c1 [erlotinib]
Procedure, shortened: (§1)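 K562 cells at 2×10^6 cells/mL were treated with 10 μM compound for 30 min. Aliquots were heated for 3 min across 48°C-58°C, pooled, and extracted in PBS with 0.5% NP-40 at 4°C; soluble protein was the supernatant after 21,000xg for 90 min. Soluble protein was quantified by TMTpro 16plex LC-MS/MS with channel sums equalised, and reported as log2 fold change in thermal stability against DMSO controls, with values from duplicates.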

[1] = compound: C/C(=N\NC(=O)C1=CC(=CC=C1)S(=O)(=O)N2CCOCC2)/C3=C(C=CC(=C3)Cl)O
Procedure, shortened: as §1

[2] = compound: C1=CC(=C(C=C1Cl)C2=NC3=NC=CN=C3C(=N2)NC4=CC=NC=C4)F
Procedure, shortened: as §1

[3] = compound: C1=CC(=CC=C1C2=NC3=C(N2)C=C(C=C3)C(=O)N)OC4=CC=C(C=C4)Cl
Procedure, shortened: as §1

[4] = compound: C1=CC2=C(C=CC(=C2)/C=C\3/C(=O)NC(=NCC4=CC=CS4)S3)N=C1
Procedure, shortened: as §1

[5] = compound: C1=CC2=NC=CN=C2C=C1/C=C/3\C(=O)NC(=O)S3
Procedure, shortened: as §1

[6] = compound: C1=CC=C(C=C1)C2=NC(=C(N2)C3=CC=NC=C3)C4=CC(=C(C=C4)Cl)O
Procedure, shortened: as §1

[7] = compound: C1=CC=C2C(=C1)C3=NNC4=CC=CC(=C43)C2=O
Procedure, shortened: as §1

[8] = compound: C1CCN(C1)C(=O)NC2=CC=CC(=C2)NC3=NC=C(C(=N3)NCCC4=CN=CN4)Br
Procedure, shortened: as §1

[9] = compound: C1CN(CCC1(CC2=CC=C(C=C2)Cl)N)C3=NC=NC4=C3C=CN4
Procedure, shortened: as §1

IRAK-1-4 Inhibitor I = compound: C1COCCN1CCN2C3=CC=CC=C3N=C2NC(=O)C4=CC(=CC=C4)[N+](=O)[O-] [IRAK-1-4 Inhibitor I]
Procedure, shortened: as §1

ibrutinib = compound: C=CC(=O)N1CCC[C@@H](n2nc(-c3ccc(Oc4ccccc4)cc3)c3c(N)ncnc32)C1 [ibrutinib]
Procedure, shortened: as §1

[10] = compound: CC(=O)c1cnc2ccc(-c3cc(Cl)c(O)c(Cl)c3)nc2c1N[C@H]1CC[C@H](CN(C)C)CC1
Procedure, shortened: as §1

ralimetinib = compound: CC(C)(C)Cn1c(N)nc2ccc(-c3[nH]c(C(C)(C)C)nc3-c3ccc(F)cc3)nc21 [ralimetinib]
Procedure, shortened: as §1

[11] = compound: CC(C)(O)CC(=O)NCCn1ccc2ncnc(Nc3ccc(Oc4cccc(C(F)(F)F)c4)c(Cl)c3)c21
Procedure, shortened: as §1

[12] = compound: CC(C)C1=C2N=C(C=C(N2N=C1)NCC3=CC=CC=C3)NCCCCCCN
Procedure, shortened: as §1

[13] = compound: CC(C)C[C@@H](C=O)NC(=O)[C@H](CC(C)C)NC(=O)[C@H](CC(C)C)NC(=O)OCc1ccccc1
Procedure, shortened: as §1

pinometostat = compound: CC(C)N(C[C@H]1O[C@@H](n2cnc3c(N)ncnc32)[C@H](O)[C@@H]1O)[C@H]1C[C@@H](CCc2nc3cc(C(C)(C)C)ccc3[nH]2)C1 [pinometostat]
Procedure, shortened: as §1

[14] = compound: CC1=C(C(CC(=O)N1)C2=CC=C(C=C2)C(F)(F)F)C(=O)NC3=C(C=C4C(=C3)C=NN4)F
Procedure, shortened: as §1

[15] = compound: CC1=C(C2=C(C=C1)C(=O)C3=CC=CC=C3N2CCCN)C
Procedure, shortened: as §1

Sequence of UniProt P42226 (P42226 whole entry, looked up): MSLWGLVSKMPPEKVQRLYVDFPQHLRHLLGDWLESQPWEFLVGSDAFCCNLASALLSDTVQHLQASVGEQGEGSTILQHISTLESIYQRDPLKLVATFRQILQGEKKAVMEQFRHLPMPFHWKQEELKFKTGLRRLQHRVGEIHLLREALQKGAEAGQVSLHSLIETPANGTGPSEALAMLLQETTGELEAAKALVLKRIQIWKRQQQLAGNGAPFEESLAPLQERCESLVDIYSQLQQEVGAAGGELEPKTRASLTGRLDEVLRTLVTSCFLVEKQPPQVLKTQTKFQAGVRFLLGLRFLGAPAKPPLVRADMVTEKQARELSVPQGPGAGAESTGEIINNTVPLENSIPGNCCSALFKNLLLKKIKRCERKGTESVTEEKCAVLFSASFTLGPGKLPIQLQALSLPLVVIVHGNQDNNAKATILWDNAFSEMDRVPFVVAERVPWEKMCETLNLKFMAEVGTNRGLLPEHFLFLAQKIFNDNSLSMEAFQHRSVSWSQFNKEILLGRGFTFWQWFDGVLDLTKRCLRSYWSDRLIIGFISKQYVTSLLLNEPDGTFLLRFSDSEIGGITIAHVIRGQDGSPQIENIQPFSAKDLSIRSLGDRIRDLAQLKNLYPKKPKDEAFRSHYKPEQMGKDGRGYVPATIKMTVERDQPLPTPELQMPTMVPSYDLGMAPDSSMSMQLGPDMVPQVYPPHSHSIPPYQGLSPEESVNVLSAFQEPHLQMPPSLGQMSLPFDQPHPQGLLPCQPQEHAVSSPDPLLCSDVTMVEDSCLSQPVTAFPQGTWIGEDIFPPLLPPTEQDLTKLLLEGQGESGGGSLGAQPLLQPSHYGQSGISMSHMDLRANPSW
Sequence of UniProt O95772 (O95772 whole entry, looked up): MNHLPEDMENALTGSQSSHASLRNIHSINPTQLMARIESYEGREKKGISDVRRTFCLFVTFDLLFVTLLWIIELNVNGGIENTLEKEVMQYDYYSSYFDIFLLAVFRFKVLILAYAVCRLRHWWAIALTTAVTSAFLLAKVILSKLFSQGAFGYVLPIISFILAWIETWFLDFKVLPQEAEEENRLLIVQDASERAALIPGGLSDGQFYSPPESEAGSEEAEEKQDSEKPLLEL
Sequence of UniProt P30626 (P30626 whole entry, looked up): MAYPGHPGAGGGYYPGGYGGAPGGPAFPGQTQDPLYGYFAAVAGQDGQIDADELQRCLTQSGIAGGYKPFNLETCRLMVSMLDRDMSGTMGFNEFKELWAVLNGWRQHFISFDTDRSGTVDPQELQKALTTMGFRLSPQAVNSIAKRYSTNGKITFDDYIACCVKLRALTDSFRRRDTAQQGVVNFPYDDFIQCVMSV
Sequence of UniProt Q9BZJ4 (Q9BZJ4 whole entry, looked up): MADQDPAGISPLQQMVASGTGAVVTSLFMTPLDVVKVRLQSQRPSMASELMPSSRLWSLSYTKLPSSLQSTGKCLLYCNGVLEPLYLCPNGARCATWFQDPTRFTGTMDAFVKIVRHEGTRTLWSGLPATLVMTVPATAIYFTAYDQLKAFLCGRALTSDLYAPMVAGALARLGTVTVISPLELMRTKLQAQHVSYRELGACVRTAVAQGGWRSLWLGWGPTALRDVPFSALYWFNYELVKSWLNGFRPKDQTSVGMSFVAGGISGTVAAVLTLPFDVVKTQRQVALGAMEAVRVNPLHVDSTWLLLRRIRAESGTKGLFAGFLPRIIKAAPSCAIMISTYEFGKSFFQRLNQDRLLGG
Sequence of UniProt Q13596 (Q13596 whole entry, looked up): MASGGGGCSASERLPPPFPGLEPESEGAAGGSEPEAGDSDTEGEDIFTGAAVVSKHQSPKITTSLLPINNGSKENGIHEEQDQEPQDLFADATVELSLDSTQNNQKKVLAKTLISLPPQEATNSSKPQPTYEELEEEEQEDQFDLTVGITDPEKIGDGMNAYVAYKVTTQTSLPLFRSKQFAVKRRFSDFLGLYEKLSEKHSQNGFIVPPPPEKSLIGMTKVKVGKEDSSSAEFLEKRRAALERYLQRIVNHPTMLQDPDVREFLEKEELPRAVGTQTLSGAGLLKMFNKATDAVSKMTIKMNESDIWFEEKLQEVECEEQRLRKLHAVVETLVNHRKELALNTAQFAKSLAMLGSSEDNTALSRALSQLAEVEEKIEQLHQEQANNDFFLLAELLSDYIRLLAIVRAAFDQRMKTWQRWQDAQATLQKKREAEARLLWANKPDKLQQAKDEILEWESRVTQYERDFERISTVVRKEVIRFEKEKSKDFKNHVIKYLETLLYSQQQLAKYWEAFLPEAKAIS
Sequence of UniProt P51687 (P51687 whole entry, looked up): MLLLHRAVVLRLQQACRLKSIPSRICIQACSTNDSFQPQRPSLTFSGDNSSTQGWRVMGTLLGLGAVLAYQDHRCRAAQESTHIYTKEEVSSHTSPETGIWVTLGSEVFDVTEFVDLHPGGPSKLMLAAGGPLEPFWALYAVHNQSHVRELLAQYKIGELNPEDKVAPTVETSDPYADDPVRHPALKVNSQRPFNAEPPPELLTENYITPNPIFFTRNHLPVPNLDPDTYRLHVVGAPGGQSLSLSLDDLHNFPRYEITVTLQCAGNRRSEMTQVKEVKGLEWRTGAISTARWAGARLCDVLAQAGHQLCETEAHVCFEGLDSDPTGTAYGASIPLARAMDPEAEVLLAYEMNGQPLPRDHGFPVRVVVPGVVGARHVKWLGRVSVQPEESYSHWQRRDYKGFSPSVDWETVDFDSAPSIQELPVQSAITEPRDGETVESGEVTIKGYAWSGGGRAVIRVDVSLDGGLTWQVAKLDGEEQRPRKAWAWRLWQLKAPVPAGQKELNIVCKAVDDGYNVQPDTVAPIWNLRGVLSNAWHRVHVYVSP
Sequence of UniProt Q13043 (Q13043 whole entry, looked up): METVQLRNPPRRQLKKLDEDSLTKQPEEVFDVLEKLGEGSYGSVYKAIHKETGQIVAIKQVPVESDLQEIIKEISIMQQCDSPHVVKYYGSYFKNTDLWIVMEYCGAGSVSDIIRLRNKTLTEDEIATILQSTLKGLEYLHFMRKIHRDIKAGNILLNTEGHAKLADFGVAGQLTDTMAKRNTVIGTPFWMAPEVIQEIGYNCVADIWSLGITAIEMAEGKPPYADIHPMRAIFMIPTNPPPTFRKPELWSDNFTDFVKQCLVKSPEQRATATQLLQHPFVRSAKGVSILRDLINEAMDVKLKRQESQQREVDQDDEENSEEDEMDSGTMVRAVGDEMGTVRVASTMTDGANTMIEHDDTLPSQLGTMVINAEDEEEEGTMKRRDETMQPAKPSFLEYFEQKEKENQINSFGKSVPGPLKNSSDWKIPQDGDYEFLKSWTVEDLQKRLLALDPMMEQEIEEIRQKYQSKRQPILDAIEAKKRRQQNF

| Target | log2 fold change (erlotinib) | log2 fold change [1] | log2 fold change [2] | log2 fold change [3] | log2 fold change [4] | log2 fold change [5] | log2 fold change [6] | log2 fold change [7] | log2 fold change [8] | log2 fold change [9] | log2 fold change (IRAK-1-4 Inhibitor I) | log2 fold change (ibrutinib) | log2 fold change [10] | log2 fold change (ralimetinib) | log2 fold change [11] | log2 fold change [12] | log2 fold change [13] | log2 fold change (pinometostat) | log2 fold change [14] | log2 fold change [15] |
| --- | --- | --- | --- | --- | --- | --- | --- | --- | --- | --- | --- | --- | --- | --- | --- | --- | --- | --- | --- | --- |
| SUOX (UniProt P51687) | 0.044 | 0.047 | 0.046 | -0.01 | 0.027 | 0.036 | -0.112 | -0.004 | 0.013 | 0.087 | 0.123 | -0.007 | 0.003 | 0.012 | -0.022 | 0.042 | 0.013 | 0.016 | 0.039 | 0.02 |
| SNX1 (UniProt Q13596) | 0.048 | 0.034 | 0.009 | 0.055 | 0.005 | -0.035 | -0.024 | -0.118 | 0.017 | -0.03 | 0.022 | 0.022 | -0.227 | 0.033 | -0.288 | -0.246 | 0.034 | 0.014 | 0.015 | 0.036 |
| STARD3NL (UniProt O95772) | 0.004 | -0.107 | -0.004 | -0.003 | 0.169 | 0.048 | 0.11 | 0.103 | -0.013 | 0.015 | 0.014 | -0.023 | -0.216 | 0.038 | -0.014 | -0.432 (active) | -0.036 | 0.013 | 0.007 | 0.062 |
| SLC25A39 (UniProt Q9BZJ4) | -0.072 | -0.217 | 0.038 | 0.062 | 0.193 | 0.118 | -0.042 | -0.046 | -0.186 | 0.112 | 0.037 | 0.032 | 0.068 | -0.035 | -0.112 | -0.673 (active) | 0.035 | 0.294 | -0.129 | -0.11 |
| STK4 (UniProt Q13043) | -0.017 | 0 | -0.02 | 0.003 | 0.04 | -0.02 | -0.009 | -0.208 (active) | -0.025 | 0.025 | -0.012 | -0.078 | -0.233 (active) | 0.002 | -0.018 | -0.019 | 0.015 | 0.008 | 0.023 | 0.019 |
| SYNE1 (UniProt Q8NF91) | 0.155 | -0.499 (active) | 0.07 | -0.132 | 0.132 | -0.02 | 0.058 | 0 | -0.038 | 0.172 | 0.062 | -0.015 | -0.398 | 0.127 | -0.212 | 0.097 | 0.064 | 0.002 | -0.031 | 0.075 |
| SRI (UniProt P30626) | -0.042 | 0.113 | 0.322 | 0.025 | 0.09 | 0.121 | 0.185 | 0.016 | -0.037 | -0.041 | -0.017 | -0.032 | -0.014 | -0.039 | -0.108 | 0.026 | -0.048 | -0.036 | 0.069 | 0.201 |
| STAT6 (UniProt P42226) | 0.082 | 0.061 | 0.12 | 0.018 | 0.022 | -0.032 | 0.025 | -0.026 | -0.063 | 0.04 | -0.145 | 0.031 | -0.222 | 0.054 | -0.128 | -0.058 | 0.007 | 0.11 | 0.125 | -0.048 |
